The supplement of paper PMC8728848
This is one part of a sample in which the strongest signals are shown more often than they occur.

Key:
Experiment in all cases: glycan array binding signal (z-score within array); higher = stronger binding
Details in all cases: glycan notation: IUPAC condensed, linker removed; mutation: Y228W
[1] = molecular target: Fuc(a1-2)Gal(b1-3)GlcNAc(b1-3)[Neu5Ac(a2-6)Gal(b1-4)GlcNAc(b1-6)]Gal(b1-4)Glc
Summary of the method: (§1)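 Glycan array data came from 3228 arrays in the Consortium for Functional Glycomics database, and only arrays with an available protein sequence were kept. Glycan names were put into IUPAC-condensed notation, and columns mapping to the same glycan were averaged. The binding signal is a within-array Z-score, averaged across arrays of one protein sequence run at different concentrations or buffers and across linkers. A negative Z-score can be read as non-binding.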

Fuc(a1-2)Gal(b1-4)Glc = molecular target: Fuc(a1-2)Gal(b1-4)Glc
Summary of the method: as §1

[2] = molecular target: Fuc(a1-2)Gal(b1-4)GlcNAc(b1-3)Gal(b1-4)GlcNAc(b1-2)Man(a1-3)[Fuc(a1-2)Gal(b1-4)GlcNAc(b1-3)Gal(b1-4)GlcNAc(b1-2)Man(a1-6)]Man(b1-4)GlcNAc(b1-4)GlcNAc
Summary of the method: as §1

[3] = molecular target: Fuc(a1-2)Gal(b1-4)GlcNAc(b1-3)[Fuc(a1-3)[Gal(b1-4)]GlcNAc(b1-6)]Gal(b1-4)Glc
Summary of the method: as §1

[4] = molecular target: Fuc(a1-2)Gal(b1-4)GlcNAc(b1-6)GalNAc
Summary of the method: as §1

[5] = molecular target: Fuc(a1-2)Gal(b1-4)[Fuc(a1-3)]GlcNAc(b1-3)GalNAc
Summary of the method: as §1

[6] = molecular target: Fuc(a1-2)[Gal(a1-3)]Gal(b1-3)GlcNAc(b1-3)GalNAc
Summary of the method: as §1

[7] = molecular target: Fuc(a1-2)[Gal(a1-3)]Gal(b1-4)GlcNAc(b1-2)Man
Summary of the method: as §1

[8] = molecular target: Fuc(a1-2)[Gal(a1-3)]Gal(b1-4)[Fuc(a1-3)]GlcNAc
Summary of the method: as §1

[9] = molecular target: Fuc(a1-2)[GalNAc(a1-3)]Gal(b1-4)[Fuc(a1-3)]GlcNAc
Summary of the method: as §1

[10] = molecular target: Fuc(a1-2)[GalNAc(a1-3)]Gal(b1-4)[Fuc(a1-3)]GlcNAc(b1-3)GalNAc
Summary of the method: as §1

[11] = molecular target: Fuc(a1-3)[Gal(b1-4)]GlcNAc(b1-2)Man(a1-3)[Fuc(a1-3)[Gal(b1-4)]GlcNAc(b1-2)Man(a1-6)]Man(b1-4)GlcNAc(b1-4)[Fuc(a1-6)]GlcNAc
Summary of the method: as §1

[12] = molecular target: Fuc(a1-3)[Gal(b1-4)]GlcNAc(b1-3)Gal(b1-4)[Fuc(a1-3)]GlcNAc(b1-3)Gal(b1-4)[Fuc(a1-3)]GlcNAc
Summary of the method: as §1

[13] = molecular target: Fuc(a1-3)[Gal3S(b1-4)]GlcNAc6S
Summary of the method: as §1

[14] = molecular target: Gal(a1-3)Gal(b1-4)GlcNAc(b1-6)GalNAc
Summary of the method: as §1

[15] = molecular target: Gal(a1-3)[Gal(a1-4)]Gal(b1-4)GlcNAc
Summary of the method: as §1

Gal(a1-4)Gal(b1-4)GlcNAc = molecular target: Gal(a1-4)Gal(b1-4)GlcNAc
Summary of the method: as §1

Gal(b1-3)Gal(b1-4)GlcNAc = molecular target: Gal(b1-3)Gal(b1-4)GlcNAc
Summary of the method: as §1

Gal(b1-3)GalNAc = molecular target: Gal(b1-3)GalNAc
Summary of the method: as §1

Gal(b1-3)GalNAc(b1-3)Gal = molecular target: Gal(b1-3)GalNAc(b1-3)Gal
Summary of the method: as §1

[16] = molecular target: Gal(b1-3)GalNAc(b1-4)Gal(b1-4)Glc
Summary of the method: as §1

[17] = molecular target: Gal(b1-3)GalNAc(b1-4)[Neu5Ac(a2-3)]Gal(b1-4)Glc
Summary of the method: as §1

Gal(b1-3)GlcNAc = molecular target: Gal(b1-3)GlcNAc
Summary of the method: as §1

Gal(b1-3)GlcNAc(b1-2)Man = molecular target: Gal(b1-3)GlcNAc(b1-2)Man
Summary of the method: as §1

[18] = molecular target: Gal(b1-3)GlcNAc(b1-3)Gal(b1-4)GlcNAc
Summary of the method: as §1

[19] = molecular target: Gal(b1-3)GlcNAc(b1-3)Gal(b1-4)GlcNAc(b1-2)Man(a1-3)[Gal(b1-3)GlcNAc(b1-3)Gal(b1-4)GlcNAc(b1-2)Man(a1-6)]Man(b1-4)GlcNAc(b1-4)GlcNAc
Summary of the method: as §1

[20] = molecular target: Gal(b1-4)GlcNAc(a1-6)Gal(b1-4)GlcNAc
Summary of the method: as §1

[21] = molecular target: Gal(b1-4)GlcNAc(b1-2)Man(a1-3)[Gal(b1-4)GlcNAc(b1-2)Man(a1-6)]Man(b1-4)GlcNAc(b1-4)[Fuc(a1-6)]GlcNAc
Summary of the method: as §1

[22] = molecular target: Gal(b1-4)GlcNAc(b1-2)[Gal(b1-4)GlcNAc(b1-6)]Man(a1-6)[GlcNAc(b1-4)][Gal(b1-4)GlcNAc(b1-2)Man(a1-3)]Man(b1-4)GlcNAc(b1-4)GlcNAc
Summary of the method: as §1

[23] = molecular target: Gal(b1-4)GlcNAc(b1-3)Gal(b1-4)GlcNAc(b1-2)[Gal(b1-4)GlcNAc(b1-3)Gal(b1-4)GlcNAc(b1-6)]Man(a1-6)[Gal(b1-4)GlcNAc(b1-3)Gal(b1-4)GlcNAc(b1-2)Man(a1-3)]Man(b1-4)GlcNAc(b1-4)[Fuc(a1-6)]GlcNAc
Summary of the method: as §1

B1: Epa1-NP-mutant-Y228W (Candida glabrata), Q6VBJ0 (protein)
chain: MILNPALFLNKCVCIYTTLILLLLTNGGYATSSNDISLASKDPTTFPLGCSPDITTPKKGLSMELYSYDFRKKGSYPCWDAAYLDPNYPRTGYKSHRLLAKVDGVTGNINFYYHATKGCTPQLGHLPASYNYPKPLTMTNFTMLLYGYFRPKVTGFHTFTISADDLLFVNFGAGNAFDCCRRDSSADHFGNYQAYAIWGSKTAKDELTVHLDAGVYYPIRLFYNNREWDGALSFTFKTESNENTVSDFSEYFFSLDDTEEGCPGLISYDSSCASVKTSKIIGIDYHTETPNENLVPITKTIYHLGIPCTGTTTTPLCGSGFYDPLANKCVTINTSSTSSVTKTTSHTTSKEVSFHSSISSQKTLIPKSIPSPYGPIKSQSIPTEMETSSEISSSEYAFSDVISTPSHSPYTKKHSSLNSSSYTSTVIHSLTSYSISQGIFSTSLSEQNITSKSSTDKFSTATSMSNNITQSSIIISQFSTNNENYTTTSMHTSSDKISTETLNNSISTTTSILFSNSSTILKNNTTIISSDKDTHYHPVNPTIVCSTNKTEIICASITQPSISNSNNHWSSSVLKFNSTTVRSTLPSSAGSNETSINVPFSSSTESNTSTSSTSTSNSKMVRSTLPSSAGSNETSISVPFSSSTESNTSTSSTSTSNSKMVRSTLPSSAGSNETSINVPFSSSTESNTSTSSTSTSNSKTVRSTPFSSAGIIMTSLSQRNNKSASSYASSNSKCYNTADSCRKVHSTPSYLLTSSYTSEGVDYDCSLVSTKLKINDTNCVNNKHTTKSCLKTSVTTTIPTLEIKTARKSSSNTIGLHSYPTSSPNKSISSAPIIGYISSFKTIKTASPSYQTSDLTTITTITSLNNPGSTAVENTHESNDKSRKTSSNDISSKHSVIKETKDAVESSNKSHQTNTLKCSSIIIASSSHNSYESLGGTTLTLTLSKVYSPQNNDTLPFLEISEVNPSRTVLPESSKMMQYLTSTEERNKTARNTIATNIVSISTFHFEGEGNAIRMGYTQLLLMLIGIIVMNIGT
glycan array binding signal (z-score) [1]: -0.437
glycan array binding signal (z-score) (Fuc(a1-2)Gal(b1-4)Glc): -0.146
glycan array binding signal (z-score) [2]: 0.051
glycan array binding signal (z-score) [3]: -0.169
glycan array binding signal (z-score) [4]: 0.006
glycan array binding signal (z-score) [5]: -0.204
glycan array binding signal (z-score) [6]: -0.019
glycan array binding signal (z-score) [7]: -0.304
glycan array binding signal (z-score) [8]: -0.288
glycan array binding signal (z-score) [9]: -0.138
glycan array binding signal (z-score) [10]: -0.1
glycan array binding signal (z-score) [11]: 0.029
glycan array binding signal (z-score) [12]: -0.169
glycan array binding signal (z-score) [13]: 0.109
glycan array binding signal (z-score) [14]: -0.035
glycan array binding signal (z-score) [15]: -0.336
glycan array binding signal (z-score) (Gal(a1-4)Gal(b1-4)GlcNAc): -0.087
glycan array binding signal (z-score) (Gal(b1-3)Gal(b1-4)GlcNAc): 7.29
glycan array binding signal (z-score) (Gal(b1-3)GalNAc): 2.78
glycan array binding signal (z-score) (Gal(b1-3)GalNAc(b1-3)Gal): 2.53
glycan array binding signal (z-score) [16]: 15
glycan array binding signal (z-score) [17]: 4.99
glycan array binding signal (z-score) (Gal(b1-3)GlcNAc): -0.24
glycan array binding signal (z-score) (Gal(b1-3)GlcNAc(b1-2)Man): -0.27
glycan array binding signal (z-score) [18]: -0.333
glycan array binding signal (z-score) [19]: -0.274
glycan array binding signal (z-score) [20]: 3.19
glycan array binding signal (z-score) [21]: 0.093
glycan array binding signal (z-score) [22]: -0.205
glycan array binding signal (z-score) [23]: 2.98
